# According to article PMC4631838:
# Columns and labels:
# Assay in all cases: cross-link between two proteins; cross-linking mass spectrometry
# [1] = target: DNA-directed RNA polymerase II subunit RPB3 (UniProt P16370)
# [2] = target: DNA-directed RNA polymerases I, II, and III subunit RPABC2 (UniProt P20435)
# [3] = target: DNA-directed RNA polymerase II subunit RPB11 (UniProt P38902)
# [4] = target: DNA-directed RNA polymerase II subunit RPB9 (UniProt P27999)
# [5] = target: DNA-directed RNA polymerases I, II, and III subunit RPABC1 (UniProt P20434)
# DNA-directed RNA polymerases I, II, and III subunit RPABC1, sequence (P20434 whole entry): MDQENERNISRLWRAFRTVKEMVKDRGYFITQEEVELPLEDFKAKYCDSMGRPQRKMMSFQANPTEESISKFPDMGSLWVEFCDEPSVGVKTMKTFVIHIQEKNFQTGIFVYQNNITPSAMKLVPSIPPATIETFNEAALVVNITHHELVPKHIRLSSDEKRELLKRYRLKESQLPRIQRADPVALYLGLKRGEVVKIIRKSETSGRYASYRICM
# [6] = target: DNA-directed RNA polymerases I, II, and III subunit RPABC3 (UniProt P20436)
# DNA-directed RNA polymerases I, II, and III subunit RPABC3, sequence (P20436 whole entry): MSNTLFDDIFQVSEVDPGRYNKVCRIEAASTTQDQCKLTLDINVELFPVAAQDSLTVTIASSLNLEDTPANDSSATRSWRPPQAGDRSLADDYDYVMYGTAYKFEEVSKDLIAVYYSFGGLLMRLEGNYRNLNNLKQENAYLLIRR
# [7] = target: DNA-directed RNA polymerase II subunit RPB7 (UniProt P34087)
# DNA-directed RNA polymerase II subunit RPB7, sequence (P34087 whole entry): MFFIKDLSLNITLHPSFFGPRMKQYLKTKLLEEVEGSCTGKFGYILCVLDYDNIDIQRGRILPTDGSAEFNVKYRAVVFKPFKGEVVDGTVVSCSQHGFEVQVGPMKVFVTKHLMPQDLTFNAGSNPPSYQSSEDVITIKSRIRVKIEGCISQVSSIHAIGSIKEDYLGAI
# DNA-directed RNA polymerase II subunit RPB1, P04050, sequence (P04050 whole entry): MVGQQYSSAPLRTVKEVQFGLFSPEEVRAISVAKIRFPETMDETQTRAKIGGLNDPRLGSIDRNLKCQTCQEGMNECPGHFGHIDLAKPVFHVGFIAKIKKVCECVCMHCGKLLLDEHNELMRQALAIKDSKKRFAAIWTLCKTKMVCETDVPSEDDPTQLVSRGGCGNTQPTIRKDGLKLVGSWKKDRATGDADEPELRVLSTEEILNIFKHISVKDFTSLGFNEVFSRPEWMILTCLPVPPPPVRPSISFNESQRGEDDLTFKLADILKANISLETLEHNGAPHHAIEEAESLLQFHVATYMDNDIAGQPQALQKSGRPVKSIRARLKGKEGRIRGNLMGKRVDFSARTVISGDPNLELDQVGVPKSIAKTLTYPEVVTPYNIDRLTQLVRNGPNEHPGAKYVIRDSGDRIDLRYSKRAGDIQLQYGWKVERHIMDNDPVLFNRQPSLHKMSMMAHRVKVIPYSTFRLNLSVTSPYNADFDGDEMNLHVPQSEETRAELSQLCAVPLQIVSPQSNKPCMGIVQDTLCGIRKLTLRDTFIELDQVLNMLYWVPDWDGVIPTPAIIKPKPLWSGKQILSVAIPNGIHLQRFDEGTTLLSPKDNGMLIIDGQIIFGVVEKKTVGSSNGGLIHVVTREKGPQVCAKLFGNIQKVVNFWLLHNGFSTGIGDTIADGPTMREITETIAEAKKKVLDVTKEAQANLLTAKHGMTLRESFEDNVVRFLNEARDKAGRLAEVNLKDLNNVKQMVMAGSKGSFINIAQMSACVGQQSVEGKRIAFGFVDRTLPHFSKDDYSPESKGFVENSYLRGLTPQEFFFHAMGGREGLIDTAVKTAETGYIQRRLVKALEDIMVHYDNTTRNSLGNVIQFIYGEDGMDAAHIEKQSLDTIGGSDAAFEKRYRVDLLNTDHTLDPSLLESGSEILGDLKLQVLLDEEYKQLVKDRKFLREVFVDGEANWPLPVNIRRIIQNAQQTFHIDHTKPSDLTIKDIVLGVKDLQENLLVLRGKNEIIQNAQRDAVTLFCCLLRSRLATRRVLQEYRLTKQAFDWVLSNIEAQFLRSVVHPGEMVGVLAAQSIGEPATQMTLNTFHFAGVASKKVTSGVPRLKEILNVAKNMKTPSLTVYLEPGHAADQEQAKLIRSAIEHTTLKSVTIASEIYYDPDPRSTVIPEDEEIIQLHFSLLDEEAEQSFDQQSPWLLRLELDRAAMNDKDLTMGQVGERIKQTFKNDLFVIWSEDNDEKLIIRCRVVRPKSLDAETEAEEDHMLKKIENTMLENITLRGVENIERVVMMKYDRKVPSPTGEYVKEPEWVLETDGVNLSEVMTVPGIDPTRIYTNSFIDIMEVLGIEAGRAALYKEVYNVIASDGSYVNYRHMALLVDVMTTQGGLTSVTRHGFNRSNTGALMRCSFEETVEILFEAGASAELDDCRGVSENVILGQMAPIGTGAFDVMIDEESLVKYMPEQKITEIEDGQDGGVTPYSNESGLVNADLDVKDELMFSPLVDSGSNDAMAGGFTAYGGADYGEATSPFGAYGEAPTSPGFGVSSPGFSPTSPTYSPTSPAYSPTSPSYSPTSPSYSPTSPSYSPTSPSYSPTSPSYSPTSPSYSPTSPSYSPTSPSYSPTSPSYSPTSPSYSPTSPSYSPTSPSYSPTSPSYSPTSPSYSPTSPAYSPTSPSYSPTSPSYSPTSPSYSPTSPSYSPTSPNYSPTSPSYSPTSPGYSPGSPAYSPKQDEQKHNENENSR
# DNA-directed RNA polymerases I, II, and III subunit RPABC2, sequence (P20435 whole entry): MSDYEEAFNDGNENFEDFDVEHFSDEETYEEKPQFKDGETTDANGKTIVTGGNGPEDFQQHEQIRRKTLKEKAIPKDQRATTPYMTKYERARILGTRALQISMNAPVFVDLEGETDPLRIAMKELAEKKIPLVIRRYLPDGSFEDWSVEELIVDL
# DNA-directed RNA polymerase II subunit RPB11, sequence (P38902 whole entry): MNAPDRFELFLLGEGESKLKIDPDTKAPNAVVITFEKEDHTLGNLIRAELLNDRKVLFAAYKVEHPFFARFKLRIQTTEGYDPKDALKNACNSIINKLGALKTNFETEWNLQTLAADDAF
# DNA-directed RNA polymerase II subunit RPB9, sequence (P27999 whole entry): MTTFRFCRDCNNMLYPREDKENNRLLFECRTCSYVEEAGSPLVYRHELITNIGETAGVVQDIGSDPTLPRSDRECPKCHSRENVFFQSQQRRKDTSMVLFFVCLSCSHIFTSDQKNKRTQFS
# DNA-directed RNA polymerase II subunit RPB2, P08518, sequence (P08518 whole entry): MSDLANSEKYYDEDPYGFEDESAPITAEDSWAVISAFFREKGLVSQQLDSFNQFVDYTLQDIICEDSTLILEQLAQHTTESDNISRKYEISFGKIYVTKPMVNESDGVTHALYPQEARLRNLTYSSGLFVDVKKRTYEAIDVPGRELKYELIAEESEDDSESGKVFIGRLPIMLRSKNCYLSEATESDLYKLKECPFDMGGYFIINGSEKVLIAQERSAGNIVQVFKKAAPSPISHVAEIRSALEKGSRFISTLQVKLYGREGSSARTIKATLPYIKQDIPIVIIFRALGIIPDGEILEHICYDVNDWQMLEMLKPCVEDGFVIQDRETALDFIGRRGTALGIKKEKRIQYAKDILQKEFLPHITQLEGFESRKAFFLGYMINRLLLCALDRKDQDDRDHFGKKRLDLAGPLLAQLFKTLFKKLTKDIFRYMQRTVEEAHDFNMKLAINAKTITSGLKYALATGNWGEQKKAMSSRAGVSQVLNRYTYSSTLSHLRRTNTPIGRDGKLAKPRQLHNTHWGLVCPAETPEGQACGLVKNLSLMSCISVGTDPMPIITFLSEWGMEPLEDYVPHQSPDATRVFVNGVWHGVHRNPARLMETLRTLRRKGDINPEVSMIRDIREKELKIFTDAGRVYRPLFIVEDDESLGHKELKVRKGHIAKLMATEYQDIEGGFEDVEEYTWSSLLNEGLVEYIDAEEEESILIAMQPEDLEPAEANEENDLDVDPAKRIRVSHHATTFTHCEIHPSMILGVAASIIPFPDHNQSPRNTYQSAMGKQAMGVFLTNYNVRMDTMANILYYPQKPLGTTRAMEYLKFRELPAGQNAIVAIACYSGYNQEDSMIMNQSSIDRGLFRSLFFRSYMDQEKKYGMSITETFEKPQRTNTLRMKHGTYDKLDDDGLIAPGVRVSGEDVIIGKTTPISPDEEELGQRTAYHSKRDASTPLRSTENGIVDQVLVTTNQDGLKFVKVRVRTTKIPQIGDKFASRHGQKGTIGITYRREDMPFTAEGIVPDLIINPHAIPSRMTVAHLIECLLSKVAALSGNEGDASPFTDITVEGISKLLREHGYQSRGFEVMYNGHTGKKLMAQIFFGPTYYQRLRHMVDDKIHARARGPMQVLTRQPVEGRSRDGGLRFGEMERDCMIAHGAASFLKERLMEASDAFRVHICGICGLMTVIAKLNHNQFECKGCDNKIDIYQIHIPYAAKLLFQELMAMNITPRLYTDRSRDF
# DNA-directed RNA polymerase II subunit RPB3, sequence (P16370 whole entry): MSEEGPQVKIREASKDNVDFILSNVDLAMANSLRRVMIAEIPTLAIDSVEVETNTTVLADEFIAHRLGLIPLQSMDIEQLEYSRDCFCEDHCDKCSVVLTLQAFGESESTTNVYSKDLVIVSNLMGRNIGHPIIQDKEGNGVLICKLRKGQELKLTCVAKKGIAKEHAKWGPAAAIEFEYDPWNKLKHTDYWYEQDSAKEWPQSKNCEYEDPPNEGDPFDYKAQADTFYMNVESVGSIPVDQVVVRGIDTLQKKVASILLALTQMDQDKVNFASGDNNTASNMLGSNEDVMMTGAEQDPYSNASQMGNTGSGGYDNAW
substance,measurement,setting,value
"DNA-directed RNA polymerase II subunit RPB2, P08518",listed as a hit,[1],yes
"DNA-directed RNA polymerases I, II, and III subunit RPABC1, P20434",listed as a hit,[2],yes
"DNA-directed RNA polymerase II subunit RPB1, P04050",listed as a hit,[3],yes
same,listed as a hit,[4],yes
same,listed as a hit,[5],yes
same,listed as a hit,[2],yes
same,listed as a hit,[6],yes
"DNA-directed RNA polymerase II subunit RPB4, P20433",listed as a hit,[7],yes
